Assay results as given in the supplement of paper PMC10127200.
Where a name gives a salt, the structure may show the parent alone.

Each compound was assayed on A549 (assay: Euclidean distance of Cell Painting phenotypic profile (signed KS, 77 features) to DMSO centroid (dimensionless distance); 5 or 10 uM (library dependent); higher = stronger phenotypic change vs DMSO (phenoactivity)). Conditions: 48 h.
Procedure, shortened: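 Five cancer lines, together with a healthy fibroblast line, received library compounds for 48 h at a library-dependent 10 or 5 uM and 0.1% DMSO final. Harmony then derived 77 features from confocal 20X images (9 fields/well) of the stained cells, scoring each as a signed Kolmogorov-Smirnov statistic against same-plate vehicle wells. After plate-position correction, correlation weighting and replicate averaging at the top dose, phenoactivity was taken as each profile's Euclidean distance to the median vehicle profile.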

SMILES	Euclidean distance
CC(C)N(CCC(=O)c1ccc2ccccc2c1)Cc1ccccc1	1.15
O=C1CCCC(=O)C1C(=O)c1ccc(C(F)(F)F)cc1[N+](=O)[O-] [Nitisinone]	0.58
CCOC(=O)C1=C(C)NC(C)=C(C(=O)OC)C1c1cccc([N+](=O)[O-])c1 (centres undefined) [Nitrendipine]	0.871
C/C(=C\C(=O)OCCCCCCCCC(=O)O)C[C@@H]1OC[C@H](C[C@@H]2O[C@H]2[C@@H](C)[C@H](C)O)[C@@H](O)[C@H]1O [Mupirocin calcium]	0.948
CN[C@@H](C)C(=O)N[C@H]1CN(C(=O)CC(C)C)CC[C@H]2CC[C@@H](C(=O)NC(c3ccccc3)c3ccccc3)N2C1=O	1.35
C[C@H]1COc2c(N3CCN(C)CC3)c(F)cc3c(=O)c(C(=O)O)cn1c23 [Levofloxacin hydrate]	0.678
O=C(Nc1ccccc1)OCC(CN1CCCCC1)OC(=O)Nc1ccccc1 (centres undefined) [Diperodon HCl]	1.43
CC(C)Oc1ccc2c(=O)c(-c3ccccc3)coc2c1 [Ipriflavone (Osteofix)]	1.44
CC(=O)[C@H]1CC[C@H]2[C@@H]3CC=C4C[C@@H](O)CC[C@]4(C)[C@H]3CC[C@]12C [Pregnenolone]	1.07
CC(C)CC(N)=O [Isovaleramide]	1.09
CCCN1CCCC[C@H]1C(=O)Nc1c(C)cccc1C [Ropivacaine]	1.64
Cc1cnc(-c2cc(N3CCN(C(=O)CCS(C)(=O)=O)CC3)ncc2Cl)c(C)c1	1.09
COc1ccccc1N1CCN(CCCNc2cc(=O)n(C)c(=O)n2C)CC1 [Urapidil HCl]	0.9
OCCN1CCN(CCCN2c3ccccc3Sc3ccc(C(F)(F)F)cc32)CC1 [Fluphenazine dihydrochloride]	2.27
